Tau fibril FP – blocks human tau fibril formation measured by polarization | 280,000 compounds, 0.39% hits | Potency, µM (titrated, usually from 57.7 µM), without a hit: at the top dose activity, negative = inhibition, hits mostly inhibitors | K18 P301L tau heparin fibrillization, Alexa594 FP, 6 h | P10636; also: potency is read from the fitted curve at half-maximal effect; nearly all actives have a fitted effect of over 55% in size
Target sequence (P10636 561-689 P618L limits assumed): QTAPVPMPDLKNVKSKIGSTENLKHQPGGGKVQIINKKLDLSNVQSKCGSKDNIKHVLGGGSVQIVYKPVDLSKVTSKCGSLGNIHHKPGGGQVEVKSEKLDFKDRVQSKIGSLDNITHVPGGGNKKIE
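Recombinant K18 P301L […], labeled with Alexa 594 at 0.24 uM over 15 uM unlabeled; heparin inducer 20 uM final; 37 C, 6 hr; FP endpoint.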
FBPA coupling cs – counter-screen for Giardia aldolase inhibitors: coupling enzyme system; coupling enzyme system counterscreen, AmpLite Red fluorescence; 290,000 compounds, 0.67% hits; AID 2472; activity change, negative = inhibition, % at 58.2 µM, hits read low; in the data active = activity change below about -30%
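Counterscreen of the coupled detection system alone, without aldolase: glyceraldehyde-3-phosphate coupling enzymes plus AmpLite Red readout. Compounds at 57.5 uM final, 10 min RT preincubation, 20 min RT reaction, fluorescence 525/598 nm.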
Tau ThT inhib – inhibitors of human tau fibril formation, thioflavin T binding | P10636 | recombinant tau K18 P301L, heparin-induced fibrillization, ThT fluorescence | Potency, µM (top dose mostly 57.4 µM), without a hit: at the highest dose activity, negative = inhibition, actives largely listed as inhibitors | AID 1460 | 270,000 compounds, 2.1% hits; also: potency is read from the fitted curve at half-maximal effect; nearly all actives have a fitted effect of over 55% in size
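Fibril formation assay: tau K18 P301L at 15 uM with trace Alexa 594 label, heparin inducer 20 uM, pH 7 sodium acetate buffer, 37 C for 6 hr; endpoint ThT signal.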
Tau fluor cs – counter-screen for tau fibril formation inhibitors | tau K18 P301L Alexa594 fluorescence, heparin fibrillization | Potency, µM (series often up to 57.7 µM), for the others: at the top dose activity change, negative = decrease | AID 1463 | 280,000 compounds, 0.93% hits; also: potency is read from the fitted curve at half-maximal effect; nearly all actives have a fitted effect of over 55% in size
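Human tau K18 P301L (15 uM unlabeled, 0.24 uM Alexa 594-labeled) in 100 mM sodium acetate pH 7 with 20 uM heparin, 6 hr at 37 C. ThT 30 uM added, 1 hr ambient; Alexa 594 FP and total fluorescence read at 555/632 nm.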
* marks the source's active call; other numbers are inactive results; ? = inconclusive; nt = no result given; [ ] = another dose, or the depositor's remark. The list is not random: actives were taken first. Their share in the collection is about 2.7%. Unless noted, calls follow the shape of the dose curve; as a rule, active = well fitted curve in the direction sought with a large enough effect; inconclusive = small, poorly fitted or top-dose-only effect, or another doubt; inactive = no such curve, though single readings can be large; an effect the other way counts as inactive or inconclusive. % is scaled to controls: 0 for no effect and ±100 for the full control effect.

SMILES	Tau fibril FP	FBPA coupling cs	Tau ThT inhib	Tau fluor cs
CO[C@H]1C=CO[C@@]2(C)Oc3c(C)c(O)c4c(O)c(c(C=NN5CCN(C6CCCC6)CC5)c(O)c4c3C2=O)NC(=O)C(C)=CC=C[C@H](C)[C@H](O)[C@@H](C)[C@@H](O)[C@@H](C)[C@H](OC(C)=O)[C@@H]1C	-16.0%	-25.6	17.8µM*	-25.9%
COc1cc(/C=C2\SC(=S)N(NS(=O)(=O)c3ccc(C)cc3)C2=O)ccc1O	6.5%	11.2	10µM*	-15.9%
Cc1ccc(/C=C2/NC(=O)N(Cc3ccccc3)C2=O)o1	?	-10.3	31.6µM*	-21.0%
CC(C)(C)c1ccc(C(=O)Nc2onc3c2CCCC3)cc1	1.1%	nt	-14.7%	-21.9%
O=C1C=C(NCc2ccccc2)CCC1	0.5%	0.2	1.9%	4.4%
Cc1ccc(/C=C2\SC(=S)N(Cc3ccccc3)C2=O)o1	?	-15.9	15.8µM*	?
COc1ccccc1OCC(=O)NNc1c2ccccc2nc2ccccc12	?	0.9	17.8µM*	15.8µM*[quencher]
Cc1ccc(CNC(=O)CNS(=O)(=O)c2cccs2)cc1	4.4%	nt	-2.1%	-6.6%
Cc1cc(C)cc(-n2nnc(-c3nc(-c4ccccc4F)no3)c2C)c1	2.4%	nt	1.5%	-5.1%
CC1=NN(c2ccccc2)C(=O)C1N=Nc1ccc(N)cc1 (configuration not stated)	-10.8%	-18.3	11.2µM*	15.8µM*[quencher]
COc1ccc(C(=O)NCCSc2c[nH]c3ccccc23)cc1OC	2.9%	nt	?	?
Cc1ccc(/C=C2\SC(=S)N(c3cccnc3)C2=O)o1	?	-24.9	15.8µM*	-18.2%
O=S(=O)(NCC(Nc1ccc(Cl)cc1)c1ccccc1)c1ccccc1 (configuration not stated)	-1.5%	-0.9	8.2%	8.91µM*[quencher]
CCOc1cc(/C=N/NC(=O)CNc2cccc(C)c2)ccc1OC(=O)c1ccccc1	10.3%	-0.3	?	14.1µM*[quencher]
CCOc1cc(/C=C2\N=C(SCC)SC2=O)cc([N+](=O)[O-])c1OC(C)=O	-10.0%	-2.1	3.98µM*	?
Clc1ccc(Nc2ncnc3c2cnn3-c2ccccc2)cc1	?	-9.3	?	?
NS(=O)(=O)c1ccc(Nc2nc(-c3ccc(F)cc3)cs2)cc1	12.1%	-5.5	?	15.8µM*[quencher]
Cc1ccc(N2C(=O)[C@@H]3CSC(c4ccc(Cl)cc4)N3C2=O)cc1 (some centres not stated)	-3.0%	nt	-6.5%	-17.5%
S=c1c2c(nc3nc[nH]n13)CCC2	-5.4%	-36.4*	-6.2%	1.2%
Oc1c(Cl)cc(CN2CCCCC2)c2cccnc12	nt	-15.9	nt	nt
Cc1n[nH]c(=S)n(NC(=O)CC(=O)Nn2c(=S)[nH]nc(C)c2=O)c1=O	2.7%	-43.4*	1.9%	4.8%
C/C=C\C1=C(CO)[C@H](O)[C@H]2O[C@H]2[C@H]1O	-11.4%[11.6 µM]	1.2	-6.4%[11.5 µM]	-9.0%[11.6 µM]
O=[N+]([O-])c1cc(CN2CCN(c3cccc(C(F)(F)F)c3)CC2)c2cccnc2c1O	1.4%	-14.4	15.8µM*	-15.8%
CCOc1ccc(OCC)c(Nc2ccc3cc(S(=O)(=O)N4CCCC4)ccc3n2)c1	?	nt	-5.8%	?
CCOC(=O)C1(Cc2cccc(OC)c2)CCN(C2CCOCC2)CC1	-17.7%	0.1	12.6µM*	-82.1%
SMILES	Tau fibril FP	FBPA coupling cs	Tau ThT inhib	Tau fluor cs
CCCn1c(CNc2ccccc2O)nc2ccccc21	?	-18.1	28.2µM*	?
COc1ccc(/C(=N/OC(C)=O)c2nccc3cc(OC)c(OC)cc23)cc1OC	0.6%	-32.4*	nt	8.9%
CCn1ncc(/C=C2/SC(=S)NC2=O)c1C	1.6%	-0.1	-13.3%	7.3%
Cc1cccc(-n2c3nc(=O)[nH]c(=O)c-3cc3cc([N+](=O)[O-])ccc32)c1	1.8%	-8.2	?	-7.4%
Cc1cc(N2CCCCC2)nc2ccc(NC(=O)c3ccc(Br)o3)cc12	?	-4.0	8.91µM*	25.1µM*[quencher]
Nc1cc([N+](=O)[O-])ccc1Nc1ccc(O)cc1	?	-4.1	12.6µM*	20µM*[quencher]
O=C(CSc1ccccc1)Nc1ccccc1C(=O)O	-4.8%	1.7	-1.8%	-4.0%
Nc1c2ccccc2nc2ccccc12	-5.8%	4.1	?	-9.9%
COc1cc(O)c2c(c1)oc(=O)c1c3cc(O)c(O)cc3oc21	nt	-17.2	nt	nt
O=[N+]([O-])c1ccc(O)c(N=Cc2sc3ccccc3c2O)c1	1.7%	-12.5	4.47µM*	?
CCN(CC)S(=O)(=O)c1ccc2[nH]cc(C(=O)NCCC3=CCCCC3)c(=O)c2c1	11.2µM*	-5.0	7.4%	?
Cc1ccc(CNc2oc(-c3ccco3)nc2C#N)cc1	?	-2.8	-10.6%	-21.2%
COc1ccc(-c2noc(CSCC(=O)Nc3ccc(C)cc3Br)n2)cc1OC	6.7%	nt	?	-20.4%
CC(=O)N(Cc1ccc(F)cc1)C1=C(NCCc2ccccc2)C(=O)c2ccccc2C1=O	?	-46.6*	28.2µM*	?
CCn1c(C(=O)NCc2ccccc2C)cc2oc3ccccc3c21	-4.4%	nt	?	?
CC1=NN(c2ccc(C)cc2)C(=O)/C1=C\C=C\c1ccccc1	?	1.1	7.08µM*	7.94µM*[quencher]
Cc1ccc(Nc2nc(N)c([N+](=O)[O-])c(NCc3ccco3)n2)cc1C	?	2.1	15.8µM*	28.2µM*[quencher]
NC(=O)SCC(=O)Nc1ccccc1C(=O)O	?	1.6	22.4µM*	-17.3%
COc1ccc(NC(=O)c2ccco2)cc1NC(=O)c1c(OC)cccc1OC	-0.2%	-0.6	?	-19.4%
Cc1ccc(C(=O)Nc2nc(=O)n(C(=O)c3ccccc3Cl)s2)cc1	?	-27.9	12.6µM*	-29.0%
COc1ccc(Nc2ncnc3c2cnn3-c2ccccc2)cc1OC	?	2.1	?	?
COC/C=C/C1=CC2=CC(=O)C(C)(OC(=O)c3cnc4ccccc4n3)C(=O)C2=CN1CCN1CCOCC1 (configuration not stated)	?	-14.4	15.8µM*	?
Cc1nc(NC(=O)c2ccc(Cl)cc2)sc1-c1csc(Nc2cccc(F)c2)n1	?	-1.5	7.08µM*	12.6µM*[quencher]
O=C(N/N=C/c1ccc(F)cc1)c1ccccc1	-3.2%	1.3	-2.1%	-4.8%
O=C(Nc1cccnc1)Nc1ccccc1Cl	-0.2%	-5.5	0.3%	-3.5%
CC(=O)c1cccc(NC(=O)/C=C/c2ccc([N+](=O)[O-])s2)c1	?	2.7	3.98µM*	?
O=C(C1=NN[C@@H]2C(=O)N(c3cccc(C(F)(F)F)c3)C(=O)[C@H]12)c1cnccn1	0.0%	-1.9	-6.7%	-4.1%

Assay outcomes from PubChem.
